Source: the supplement of paper PMC11732987, “Enantioselective OTUD7B fragment discovery through chemoproteomics screening and high-throughput optimisation” (Communications Chemistry, 2025)

Legend:
Experiment in all cases: log2 ratio of Biotin-Ahx-Ub-VS probe labelling (fragment/DMSO); higher = less target engagement (more negative = stronger competition), active = hit call of the paper (q ≤ 0.05, log2 ratio ≤ -1)
Conditions in all cases: compound concentration: 200 uM; treatment time: 3 h
[1] = molecular target: T1, USP42 (UniProt Q9H9J4)
T1 sequence (whole entry): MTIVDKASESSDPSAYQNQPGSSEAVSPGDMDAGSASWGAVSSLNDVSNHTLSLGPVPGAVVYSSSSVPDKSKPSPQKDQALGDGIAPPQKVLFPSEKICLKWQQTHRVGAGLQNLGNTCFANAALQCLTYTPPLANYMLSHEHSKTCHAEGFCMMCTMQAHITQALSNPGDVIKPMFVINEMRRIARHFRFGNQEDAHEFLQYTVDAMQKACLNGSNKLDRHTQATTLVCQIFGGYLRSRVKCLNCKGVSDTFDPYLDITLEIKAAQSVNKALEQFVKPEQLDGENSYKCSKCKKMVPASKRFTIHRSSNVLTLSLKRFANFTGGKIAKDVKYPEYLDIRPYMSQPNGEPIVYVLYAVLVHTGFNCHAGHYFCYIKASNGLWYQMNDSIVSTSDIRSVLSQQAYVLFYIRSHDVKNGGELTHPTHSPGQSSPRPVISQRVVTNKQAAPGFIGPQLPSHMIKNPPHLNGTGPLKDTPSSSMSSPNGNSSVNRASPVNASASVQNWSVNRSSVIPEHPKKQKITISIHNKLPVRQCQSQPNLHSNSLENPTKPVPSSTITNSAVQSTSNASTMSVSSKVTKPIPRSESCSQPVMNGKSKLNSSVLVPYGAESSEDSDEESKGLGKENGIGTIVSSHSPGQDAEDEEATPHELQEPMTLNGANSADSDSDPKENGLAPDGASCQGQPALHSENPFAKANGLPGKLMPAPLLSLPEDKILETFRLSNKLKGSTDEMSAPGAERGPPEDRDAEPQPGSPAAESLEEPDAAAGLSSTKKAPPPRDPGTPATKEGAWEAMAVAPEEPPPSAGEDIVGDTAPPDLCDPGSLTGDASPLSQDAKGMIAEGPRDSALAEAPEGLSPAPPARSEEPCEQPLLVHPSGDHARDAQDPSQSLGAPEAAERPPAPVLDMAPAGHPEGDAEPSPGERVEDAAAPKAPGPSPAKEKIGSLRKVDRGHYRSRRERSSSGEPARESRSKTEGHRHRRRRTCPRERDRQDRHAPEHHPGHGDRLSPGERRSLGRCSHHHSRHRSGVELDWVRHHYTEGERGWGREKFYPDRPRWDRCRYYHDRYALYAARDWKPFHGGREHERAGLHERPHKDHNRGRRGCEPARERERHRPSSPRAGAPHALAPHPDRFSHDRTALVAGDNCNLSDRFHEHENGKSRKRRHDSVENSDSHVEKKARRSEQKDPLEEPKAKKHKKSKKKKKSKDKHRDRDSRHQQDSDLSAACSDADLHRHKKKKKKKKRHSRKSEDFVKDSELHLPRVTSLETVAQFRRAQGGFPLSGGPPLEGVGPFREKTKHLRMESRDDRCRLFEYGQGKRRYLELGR
Procedure, shortened: (§1)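 HEK293T lysate (495 µg per sample, in Tris/CHAPS/IGEPAL buffer with protease inhibitors) was exposed in triplicate for 3 h to fragment at 200 µM or to vehicle, then to Biotin-Ahx-Ub-VS at 0.5 µM final for 1 h. Labelled DUBs were enriched on NeutrAvidin, digested with LysC and trypsin, and analysed by diaPASEF LC-MS/MS. Spectronaut label-free quantities were normalised to the global median, and values are average log2 ratios of fragment over vehicle from an unpaired t-test. Only proteins with ≥2 unique peptides were used.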

[2] = molecular target: USP46 (UniProt P62068)
Chain of USP46 (P62068 whole entry): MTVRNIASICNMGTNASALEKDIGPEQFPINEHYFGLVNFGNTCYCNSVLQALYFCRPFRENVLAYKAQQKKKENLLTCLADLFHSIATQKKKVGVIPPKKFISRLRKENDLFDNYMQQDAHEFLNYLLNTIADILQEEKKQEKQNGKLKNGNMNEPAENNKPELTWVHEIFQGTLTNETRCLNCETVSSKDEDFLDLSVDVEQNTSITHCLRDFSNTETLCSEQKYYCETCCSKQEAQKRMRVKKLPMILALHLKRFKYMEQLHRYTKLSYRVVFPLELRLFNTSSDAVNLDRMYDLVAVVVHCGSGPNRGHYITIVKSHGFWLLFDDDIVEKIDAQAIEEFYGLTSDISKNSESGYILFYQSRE
Procedure, shortened: as §1

[3] = molecular target: T2, USP47 (UniProt Q96K76)
T2 sequence (whole entry): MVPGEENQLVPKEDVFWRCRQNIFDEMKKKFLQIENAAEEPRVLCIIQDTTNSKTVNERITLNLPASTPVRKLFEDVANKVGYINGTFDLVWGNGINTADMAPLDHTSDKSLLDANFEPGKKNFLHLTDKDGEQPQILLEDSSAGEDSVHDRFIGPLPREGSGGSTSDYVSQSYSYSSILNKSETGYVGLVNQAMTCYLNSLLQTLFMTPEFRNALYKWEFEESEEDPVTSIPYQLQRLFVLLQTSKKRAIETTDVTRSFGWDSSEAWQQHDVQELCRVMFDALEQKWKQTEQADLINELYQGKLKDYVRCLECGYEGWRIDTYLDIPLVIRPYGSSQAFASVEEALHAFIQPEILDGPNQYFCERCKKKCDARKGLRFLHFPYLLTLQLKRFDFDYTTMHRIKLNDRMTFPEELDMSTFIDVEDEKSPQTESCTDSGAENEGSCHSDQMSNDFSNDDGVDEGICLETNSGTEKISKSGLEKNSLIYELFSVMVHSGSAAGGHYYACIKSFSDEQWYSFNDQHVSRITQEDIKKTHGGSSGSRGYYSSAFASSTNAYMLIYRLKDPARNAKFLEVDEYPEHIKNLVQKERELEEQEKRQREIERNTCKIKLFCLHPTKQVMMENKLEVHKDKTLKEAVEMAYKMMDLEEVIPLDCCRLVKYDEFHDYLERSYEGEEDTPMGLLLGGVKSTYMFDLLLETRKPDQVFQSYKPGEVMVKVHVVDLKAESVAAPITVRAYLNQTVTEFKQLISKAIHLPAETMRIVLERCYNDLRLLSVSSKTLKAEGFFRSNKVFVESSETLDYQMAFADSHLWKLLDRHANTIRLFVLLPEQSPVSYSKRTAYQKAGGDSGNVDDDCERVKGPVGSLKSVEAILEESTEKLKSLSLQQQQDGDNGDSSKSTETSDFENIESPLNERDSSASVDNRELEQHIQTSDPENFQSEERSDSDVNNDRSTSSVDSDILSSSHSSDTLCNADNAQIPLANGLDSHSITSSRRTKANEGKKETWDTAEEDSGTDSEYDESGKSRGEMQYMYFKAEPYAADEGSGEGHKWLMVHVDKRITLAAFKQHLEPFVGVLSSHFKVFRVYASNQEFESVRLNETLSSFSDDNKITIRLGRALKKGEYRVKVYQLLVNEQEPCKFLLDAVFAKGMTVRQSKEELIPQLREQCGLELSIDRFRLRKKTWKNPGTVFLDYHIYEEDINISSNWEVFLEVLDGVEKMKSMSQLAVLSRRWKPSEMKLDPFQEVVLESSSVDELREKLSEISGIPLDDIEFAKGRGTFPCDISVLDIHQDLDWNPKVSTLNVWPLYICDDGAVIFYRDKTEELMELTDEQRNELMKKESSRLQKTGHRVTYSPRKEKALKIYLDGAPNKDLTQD
Procedure, shortened: as §1

[4] = molecular target: T3, USP48 (UniProt Q86UV5)
T3 sequence (whole entry): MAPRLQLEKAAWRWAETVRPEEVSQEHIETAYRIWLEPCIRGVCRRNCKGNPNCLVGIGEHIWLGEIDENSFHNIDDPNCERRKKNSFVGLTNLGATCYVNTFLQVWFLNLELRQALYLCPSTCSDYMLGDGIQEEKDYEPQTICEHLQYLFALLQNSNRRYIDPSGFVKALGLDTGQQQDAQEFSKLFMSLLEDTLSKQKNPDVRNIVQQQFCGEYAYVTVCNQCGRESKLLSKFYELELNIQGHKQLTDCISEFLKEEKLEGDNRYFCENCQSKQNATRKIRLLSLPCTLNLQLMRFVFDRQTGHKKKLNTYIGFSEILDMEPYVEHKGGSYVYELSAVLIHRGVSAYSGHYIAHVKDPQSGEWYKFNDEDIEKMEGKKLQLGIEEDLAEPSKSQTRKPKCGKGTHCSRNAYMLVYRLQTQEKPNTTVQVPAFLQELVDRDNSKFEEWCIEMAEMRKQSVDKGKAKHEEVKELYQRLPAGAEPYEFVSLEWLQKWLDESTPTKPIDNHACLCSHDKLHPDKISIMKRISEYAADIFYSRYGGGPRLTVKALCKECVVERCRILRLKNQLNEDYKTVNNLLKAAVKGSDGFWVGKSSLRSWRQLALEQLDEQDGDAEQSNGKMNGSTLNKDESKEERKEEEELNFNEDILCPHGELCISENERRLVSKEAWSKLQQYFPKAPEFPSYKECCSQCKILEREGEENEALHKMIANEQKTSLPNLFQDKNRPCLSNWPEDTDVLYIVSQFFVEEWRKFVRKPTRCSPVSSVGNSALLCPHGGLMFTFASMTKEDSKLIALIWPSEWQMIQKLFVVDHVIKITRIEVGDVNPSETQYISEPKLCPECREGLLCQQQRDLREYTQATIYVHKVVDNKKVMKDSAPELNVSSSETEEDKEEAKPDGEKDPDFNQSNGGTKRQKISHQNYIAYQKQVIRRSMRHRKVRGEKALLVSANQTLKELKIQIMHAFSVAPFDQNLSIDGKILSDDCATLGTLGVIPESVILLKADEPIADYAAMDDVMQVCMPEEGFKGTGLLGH
Procedure, shortened: as §1

[5] = molecular target: T4, USP5 (UniProt P45974)
T4 sequence (whole entry): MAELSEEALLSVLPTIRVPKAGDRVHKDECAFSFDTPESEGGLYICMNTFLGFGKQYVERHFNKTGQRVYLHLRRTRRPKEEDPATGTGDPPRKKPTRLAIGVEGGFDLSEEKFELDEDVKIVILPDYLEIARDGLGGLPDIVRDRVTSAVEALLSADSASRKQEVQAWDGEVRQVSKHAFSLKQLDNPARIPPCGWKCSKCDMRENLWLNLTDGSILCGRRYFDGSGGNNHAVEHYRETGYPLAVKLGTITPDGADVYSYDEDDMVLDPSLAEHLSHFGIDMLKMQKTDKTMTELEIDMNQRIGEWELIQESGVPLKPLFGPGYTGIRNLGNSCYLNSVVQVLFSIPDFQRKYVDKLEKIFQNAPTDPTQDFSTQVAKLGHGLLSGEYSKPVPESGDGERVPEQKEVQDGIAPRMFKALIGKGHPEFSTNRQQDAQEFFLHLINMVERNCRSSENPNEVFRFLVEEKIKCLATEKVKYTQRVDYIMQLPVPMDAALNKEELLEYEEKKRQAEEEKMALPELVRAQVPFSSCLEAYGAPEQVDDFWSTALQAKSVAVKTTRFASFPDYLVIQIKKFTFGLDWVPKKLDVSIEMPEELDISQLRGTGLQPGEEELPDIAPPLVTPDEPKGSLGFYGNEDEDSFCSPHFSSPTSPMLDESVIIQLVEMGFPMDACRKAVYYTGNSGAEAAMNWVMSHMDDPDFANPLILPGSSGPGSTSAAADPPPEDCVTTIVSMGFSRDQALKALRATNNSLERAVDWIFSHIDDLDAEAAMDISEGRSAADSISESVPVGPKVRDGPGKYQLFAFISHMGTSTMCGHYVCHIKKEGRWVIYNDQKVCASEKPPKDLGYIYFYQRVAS
Procedure, shortened: as §1

[6] = molecular target: USP54 (UniProt Q70EL1)
Chain of USP54 (Q70EL1 whole entry): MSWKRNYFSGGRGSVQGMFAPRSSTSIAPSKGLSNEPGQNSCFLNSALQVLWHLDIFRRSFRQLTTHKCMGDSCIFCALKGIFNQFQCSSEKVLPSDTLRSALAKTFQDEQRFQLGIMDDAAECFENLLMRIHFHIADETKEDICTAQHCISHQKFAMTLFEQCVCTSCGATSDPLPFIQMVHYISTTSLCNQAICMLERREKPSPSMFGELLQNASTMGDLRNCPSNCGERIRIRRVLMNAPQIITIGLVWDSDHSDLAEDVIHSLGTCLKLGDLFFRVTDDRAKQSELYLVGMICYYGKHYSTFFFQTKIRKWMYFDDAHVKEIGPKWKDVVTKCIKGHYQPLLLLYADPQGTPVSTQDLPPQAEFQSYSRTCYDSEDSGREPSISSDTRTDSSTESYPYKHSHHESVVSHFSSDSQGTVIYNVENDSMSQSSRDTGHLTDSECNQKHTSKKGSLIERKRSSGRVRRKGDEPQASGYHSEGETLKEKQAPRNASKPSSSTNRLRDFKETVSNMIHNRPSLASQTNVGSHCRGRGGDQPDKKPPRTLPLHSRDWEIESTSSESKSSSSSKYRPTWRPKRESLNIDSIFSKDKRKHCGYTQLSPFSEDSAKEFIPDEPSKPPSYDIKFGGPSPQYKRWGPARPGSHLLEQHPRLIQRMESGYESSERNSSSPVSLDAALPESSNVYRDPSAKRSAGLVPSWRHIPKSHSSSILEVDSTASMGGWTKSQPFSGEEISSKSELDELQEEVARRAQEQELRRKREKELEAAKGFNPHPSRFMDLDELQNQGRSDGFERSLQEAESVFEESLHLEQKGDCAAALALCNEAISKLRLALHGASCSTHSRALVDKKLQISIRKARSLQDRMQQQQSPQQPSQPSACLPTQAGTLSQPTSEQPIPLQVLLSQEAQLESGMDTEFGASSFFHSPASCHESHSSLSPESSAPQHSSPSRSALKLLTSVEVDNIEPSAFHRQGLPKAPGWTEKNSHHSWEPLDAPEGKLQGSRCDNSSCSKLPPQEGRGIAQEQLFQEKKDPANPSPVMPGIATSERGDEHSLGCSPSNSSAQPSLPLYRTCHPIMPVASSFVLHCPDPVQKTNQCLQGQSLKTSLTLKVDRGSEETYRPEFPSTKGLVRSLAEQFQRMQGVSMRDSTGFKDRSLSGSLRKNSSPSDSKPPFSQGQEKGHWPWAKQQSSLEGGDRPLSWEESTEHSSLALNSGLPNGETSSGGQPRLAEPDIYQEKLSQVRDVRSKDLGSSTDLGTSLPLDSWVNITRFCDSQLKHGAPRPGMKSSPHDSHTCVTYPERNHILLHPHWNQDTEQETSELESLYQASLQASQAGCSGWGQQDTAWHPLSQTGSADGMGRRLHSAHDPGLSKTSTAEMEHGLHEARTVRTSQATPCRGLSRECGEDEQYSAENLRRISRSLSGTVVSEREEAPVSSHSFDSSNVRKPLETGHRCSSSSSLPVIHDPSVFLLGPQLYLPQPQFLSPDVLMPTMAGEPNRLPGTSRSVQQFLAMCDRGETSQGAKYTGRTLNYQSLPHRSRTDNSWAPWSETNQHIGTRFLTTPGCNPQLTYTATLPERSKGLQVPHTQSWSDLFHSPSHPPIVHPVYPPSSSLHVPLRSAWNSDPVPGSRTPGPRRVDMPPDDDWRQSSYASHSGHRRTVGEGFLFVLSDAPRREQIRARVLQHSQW
Procedure, shortened: as §1

[7] = molecular target: USP7 (UniProt Q93009)
Procedure, shortened: as §1

[8] = molecular target: T5, USP8 (UniProt P40818)
T5 sequence (whole entry): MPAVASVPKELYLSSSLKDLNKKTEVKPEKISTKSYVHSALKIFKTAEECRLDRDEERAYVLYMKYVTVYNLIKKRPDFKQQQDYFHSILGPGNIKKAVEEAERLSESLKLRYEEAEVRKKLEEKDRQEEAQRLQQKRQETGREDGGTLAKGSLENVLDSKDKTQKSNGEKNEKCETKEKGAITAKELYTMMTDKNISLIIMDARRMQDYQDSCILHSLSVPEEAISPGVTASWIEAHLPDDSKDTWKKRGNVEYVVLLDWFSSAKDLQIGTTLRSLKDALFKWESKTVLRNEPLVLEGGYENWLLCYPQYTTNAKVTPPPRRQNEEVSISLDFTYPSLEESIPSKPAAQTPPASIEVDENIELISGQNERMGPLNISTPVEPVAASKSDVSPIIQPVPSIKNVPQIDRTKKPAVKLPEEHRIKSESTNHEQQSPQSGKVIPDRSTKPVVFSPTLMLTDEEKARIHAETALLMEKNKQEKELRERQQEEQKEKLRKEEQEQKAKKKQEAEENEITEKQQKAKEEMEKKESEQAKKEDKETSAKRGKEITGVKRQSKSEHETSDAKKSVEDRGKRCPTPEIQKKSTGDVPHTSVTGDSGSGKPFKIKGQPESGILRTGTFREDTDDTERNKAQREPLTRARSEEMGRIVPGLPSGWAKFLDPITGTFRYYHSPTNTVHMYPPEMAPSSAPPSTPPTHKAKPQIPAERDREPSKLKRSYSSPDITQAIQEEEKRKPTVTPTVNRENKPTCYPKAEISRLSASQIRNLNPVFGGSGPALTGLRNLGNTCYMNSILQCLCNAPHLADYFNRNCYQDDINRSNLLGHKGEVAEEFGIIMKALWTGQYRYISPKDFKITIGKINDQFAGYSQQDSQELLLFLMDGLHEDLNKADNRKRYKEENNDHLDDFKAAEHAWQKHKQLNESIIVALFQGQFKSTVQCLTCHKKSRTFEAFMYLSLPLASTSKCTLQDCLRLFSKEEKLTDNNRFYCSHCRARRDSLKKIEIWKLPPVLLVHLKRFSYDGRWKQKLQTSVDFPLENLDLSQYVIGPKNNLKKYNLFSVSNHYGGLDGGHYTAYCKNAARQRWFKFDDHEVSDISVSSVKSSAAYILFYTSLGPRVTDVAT
Procedure, shortened: as §1

[9] = molecular target: USP9X (UniProt Q93008)
Chain of USP9X (Q93008 whole entry): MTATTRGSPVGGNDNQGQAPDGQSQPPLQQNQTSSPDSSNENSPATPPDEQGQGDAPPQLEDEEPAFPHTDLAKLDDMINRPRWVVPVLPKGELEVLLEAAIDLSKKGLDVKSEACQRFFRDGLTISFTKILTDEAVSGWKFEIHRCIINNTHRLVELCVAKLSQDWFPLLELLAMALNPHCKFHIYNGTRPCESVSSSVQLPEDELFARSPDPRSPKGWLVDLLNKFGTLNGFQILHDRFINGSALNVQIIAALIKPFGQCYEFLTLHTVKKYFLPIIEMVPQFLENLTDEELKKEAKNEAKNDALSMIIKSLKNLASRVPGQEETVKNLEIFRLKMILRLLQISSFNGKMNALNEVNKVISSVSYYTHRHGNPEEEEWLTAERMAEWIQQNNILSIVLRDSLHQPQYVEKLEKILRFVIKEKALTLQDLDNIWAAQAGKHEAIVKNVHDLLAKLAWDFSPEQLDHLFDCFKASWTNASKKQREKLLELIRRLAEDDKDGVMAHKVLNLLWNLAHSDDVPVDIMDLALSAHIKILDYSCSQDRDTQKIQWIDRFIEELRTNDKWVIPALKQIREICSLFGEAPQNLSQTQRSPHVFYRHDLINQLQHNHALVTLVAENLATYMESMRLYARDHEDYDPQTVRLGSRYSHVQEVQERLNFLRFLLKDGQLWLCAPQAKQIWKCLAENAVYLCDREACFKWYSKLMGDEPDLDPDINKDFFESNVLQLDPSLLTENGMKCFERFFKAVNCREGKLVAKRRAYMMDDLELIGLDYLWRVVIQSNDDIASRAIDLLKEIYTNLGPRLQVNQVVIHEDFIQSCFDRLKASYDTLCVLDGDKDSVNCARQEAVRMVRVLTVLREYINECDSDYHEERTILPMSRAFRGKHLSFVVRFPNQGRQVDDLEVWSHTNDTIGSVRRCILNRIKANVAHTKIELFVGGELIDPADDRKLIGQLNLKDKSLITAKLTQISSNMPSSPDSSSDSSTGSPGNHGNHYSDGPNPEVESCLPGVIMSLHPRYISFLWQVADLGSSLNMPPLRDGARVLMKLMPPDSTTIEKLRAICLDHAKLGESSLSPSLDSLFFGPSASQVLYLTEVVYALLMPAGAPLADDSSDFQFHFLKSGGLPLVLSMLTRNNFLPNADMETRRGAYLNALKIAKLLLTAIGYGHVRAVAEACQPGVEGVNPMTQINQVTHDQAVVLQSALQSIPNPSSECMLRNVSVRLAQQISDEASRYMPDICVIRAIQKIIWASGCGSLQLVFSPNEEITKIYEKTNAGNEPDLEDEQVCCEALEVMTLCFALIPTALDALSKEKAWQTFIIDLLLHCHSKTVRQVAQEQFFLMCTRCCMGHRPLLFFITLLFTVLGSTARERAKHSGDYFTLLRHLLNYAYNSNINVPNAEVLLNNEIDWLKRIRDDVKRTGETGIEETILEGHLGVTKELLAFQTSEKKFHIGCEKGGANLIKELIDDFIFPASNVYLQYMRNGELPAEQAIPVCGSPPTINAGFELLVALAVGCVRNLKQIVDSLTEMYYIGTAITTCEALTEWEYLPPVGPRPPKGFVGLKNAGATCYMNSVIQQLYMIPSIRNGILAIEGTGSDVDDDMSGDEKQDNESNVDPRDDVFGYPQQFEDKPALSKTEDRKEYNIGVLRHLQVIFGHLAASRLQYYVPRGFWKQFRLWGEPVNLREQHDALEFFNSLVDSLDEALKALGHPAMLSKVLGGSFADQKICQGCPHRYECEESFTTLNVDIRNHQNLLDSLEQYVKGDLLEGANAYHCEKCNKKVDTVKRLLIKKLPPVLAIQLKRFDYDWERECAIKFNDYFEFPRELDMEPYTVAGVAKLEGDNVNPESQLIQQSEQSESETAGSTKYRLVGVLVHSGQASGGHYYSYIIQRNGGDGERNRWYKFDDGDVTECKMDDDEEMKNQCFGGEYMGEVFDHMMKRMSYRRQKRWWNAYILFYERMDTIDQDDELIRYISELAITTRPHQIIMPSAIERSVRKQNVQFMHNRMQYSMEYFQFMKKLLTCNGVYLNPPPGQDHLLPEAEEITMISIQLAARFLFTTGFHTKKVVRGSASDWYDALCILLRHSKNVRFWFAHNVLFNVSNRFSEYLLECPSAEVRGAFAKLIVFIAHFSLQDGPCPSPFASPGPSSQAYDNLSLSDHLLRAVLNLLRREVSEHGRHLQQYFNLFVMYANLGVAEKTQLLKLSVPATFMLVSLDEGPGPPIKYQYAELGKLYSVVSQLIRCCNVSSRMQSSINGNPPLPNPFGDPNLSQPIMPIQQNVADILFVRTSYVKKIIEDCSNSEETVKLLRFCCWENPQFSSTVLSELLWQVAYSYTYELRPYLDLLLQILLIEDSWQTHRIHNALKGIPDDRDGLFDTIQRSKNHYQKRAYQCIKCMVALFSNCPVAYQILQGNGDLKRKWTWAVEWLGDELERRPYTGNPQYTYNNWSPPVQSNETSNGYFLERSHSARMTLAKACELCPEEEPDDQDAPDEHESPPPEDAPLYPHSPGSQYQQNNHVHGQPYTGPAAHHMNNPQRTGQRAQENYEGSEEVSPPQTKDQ
Procedure, shortened: as §1

[10] = molecular target: UniProt O00487
Chain of UniProt O00487 (O00487 whole entry): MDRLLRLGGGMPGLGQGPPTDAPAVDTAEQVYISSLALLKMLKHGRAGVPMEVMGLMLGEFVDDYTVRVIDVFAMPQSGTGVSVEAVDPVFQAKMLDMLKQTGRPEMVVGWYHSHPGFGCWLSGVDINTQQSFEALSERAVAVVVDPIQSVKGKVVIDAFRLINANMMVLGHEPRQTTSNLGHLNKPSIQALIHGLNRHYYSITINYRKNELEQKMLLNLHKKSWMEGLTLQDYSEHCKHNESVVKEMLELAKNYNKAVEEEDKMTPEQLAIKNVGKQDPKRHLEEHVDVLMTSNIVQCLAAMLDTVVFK
Procedure, shortened: as §1

Measured: log2 ratio of Biotin-Ahx-Ub-VS probe labelling

O=C(CCl)NC1CCS(=O)(=O)c2ccccc21 (stereo not given)
inactive: [1] -0.57 | [2] -0.0772 | [3] -0.498 | [4] -0.471 | [5] -0.0632 | [6] 0.689 | [7] -0.288 | [8] -0.538 | [9] -0.445 | [10] -0.242

Cc1ccn2cc(CNC(=O)CCl)nc2c1.Cl
inactive: [1] 0.192 | [2] -0.0106 | [3] -0.5 | [4] -0.153 | [5] 0.0336 | [6] 0.581 | [7] -0.341 | [8] -0.325 | [9] -0.141 | [10] -0.0788

Cl.O=C(CCl)NCc1ccnc(Oc2ccccc2F)c1
inactive: [1] -0.336 | [2] 0.0702 | [3] -0.71 | [4] -0.278 | [5] 0.126 | [6] 0.365 | [7] -0.357 | [8] -0.181 | [9] -0.17 | [10] 0.13

O=C(CCl)NC1CCC(C(F)(F)F)CC1 (stereo not given)
inactive: [1] 0.589 | [2] -0.0439 | [3] -0.0726 | [4] -0.174 | [5] -0.36 | [6] 0.0395 | [7] -0.303 | [8] -0.0509 | [9] -0.178 | [10] -0.185
